The nature of test [1]: Viability qHTS for spleen associated tyrosine kinase inhibitor (SYKi) drug resistant MV4-11 cells (AID 1963824). Note: nearly all actives have a fitted effect of over 35% in size. The gist of the method: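 SYK inhibitor-resistant MV4-11 AML cells, 500 per well, added to predispensed compounds and incubated 72 hr at 37 C, 5% CO2. Viability measured by CellTiter-Glo luminescence after 10 min at room temperature.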
(In qHTS, concentration-response curves come from the screen itself.)

Test [2] in a line: Cellular viability qHTS for adrenocortical cancer (ACC) cell line SW-13 (AID 1963989).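 For activity (max response): cells grown in serum-free medium with ITS supplement; % is set by controls: 0 for no effect and ±100 for the full control effect.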 Note: nearly all actives have a fitted effect of over 65% in size. The note with it: SW-13 ACC cells viability, CellTiter-Glo, 48 h; activity (max response): active compounds read low. The gist of the method:
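Compound titrations (up to 46 uM final, in DMSO) were applied to SW-13 cells for 48 h at 37C/5% CO2. Reading used CellTiter-Glo after 20 min at room temperature; fitted curves yielded IC50 and efficacy.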

Each structure is given as a SMILES string. Results filed as inconclusive are left out. Values without a mark were called inactive. Activity calls are given as the source filed them. Calls come from the whole dose curve; as a rule, active = well fitted curve in the direction sought with a large enough effect; inconclusive = small, poorly fitted or top-dose-only effect, or another doubt; inactive = no such curve, though single readings can be large; an effect the other way counts as inactive or inconclusive.
Potency is the fitted concentration of half-maximal effect.

Consider `CC(C)C[C@@H]1NC(=O)[C@@H](C(C)C)NC(=O)[C@@H]2CCCN2C(=O)[C@@H](CC(=O)O)NC(=O)[C@@H](Cc2c[nH]c3ccccc23)NC1=O`, for which the Potency in test [1] is 9.34 µM (active). The activity (max response) in test [2] was -0.875%.
In the case of `CNCCc1ccccn1`, the Potency entry in test [1] is “inactive”. The activity (max response) in test [2] is 13.5%.
For the compound `CN1CC[C@@H](NC(=O)Nc2ccc(C#N)cc2)C[C@@H]1c1nc2ccccc2[nH]1`, the Potency in test [1] is 18.6 µM (active). Moreover, the activity (max response) in test [2] was -1.78%.
For `COc1cc(C)c(/C=C/C(C)=C/C=C/C(C)=C/C(=O)O)c(C)c1C` the same measures were 4.68 µM (active) and -22.4%.
For `Nc1c(NC/C=C\COc2cc(CN3CCCCC3)ccn2)c(=O)c1=O` the same measures were “inactive” and 4.55%.
On to `C=CC(=O)N[C@H]1CN(c2nc(Nc3cn(C)nc3OC)c3ncn(C)c3n2)C[C@@H]1F`, for which the Potency was 18.6 µM (active) in test [1] and 0.199 µM (active) in test [2].
In the case of `CC(NN)c1ccccc1` (configuration not stated), the Potency result in test [1] is “inactive”. In addition, in test [2], the activity (max response) was -4.01%.
For `C=CCN1C[C@H](C(=O)N(CCCN(C)C)C(=O)NCC)CC2c3cccc4[nH]cc(c34)C[C@H]21` (some centres not stated) the same measures were 16.6 µM (active) and -6.18%.
With `O=C(NO)C1(CS(=O)(=O)c2ccc(Oc3ccc(Cl)cc3)cc2)CCOCC1`, the figures for the Potency in test [1] and in test [2] were 16.6 µM (active) and 25.1 µM (active), respectively.
For the compound `Cc1c(NC(=O)c2cc(C(N)=O)nc3cc(F)ccc23)c(C(F)(F)F)nn1Cc1ccc(C#N)cc1`, the Potency entry in test [1] was “inactive”. The activity (max response) in test [2] is -7.79%.
For `CCN(CC)CCSC(=O)C(c1ccccc1)c1ccccc1`, in test [1], the Potency entry is “inactive”. For the same compound, in test [2], the activity (max response) was -19.1%.
Turning to `Cc1ccc(NC(=O)c2ccc3c(c2)OCCO3)cc1NC(=O)c1ccc2nc(OCCN3CCCC3)ccc2c1`, the Potency in test [1] is 0.0229 µM (active); in test [2] it was 0.802 µM (active).
For `C/C=C1\NC(=O)[C@H]2CSSCC/C=C\[C@H](CC(=O)N[C@H](C(C)C)C(=O)N2)OC(=O)[C@H](C(C)C)NC1=O` the same measures were 0.0074 µM (active) and 0.0126 µM (active).
Consider `O=C(O)c1cc(=O)c2ccccc2o1`, for which the Potency result in test [1] was “inactive”. In addition, the activity (max response) in test [2] was -0.886%.
For `CCCCNc1c(C(=O)OCC)c(C)nc2c1cnn2CC` the same measures were “inactive” and -16.9%.
Take `COc1cc(S(C)(=O)=O)ccc1Nc1nc2ccc(-c3ccc(NC(=O)[C@H](C)c4ccc(F)cc4)cc3)cn2n1`: the Potency in test [1] was 0.468 µM (active). In addition, the activity (max response) in test [2] was -19.6%.

For the origin of these results see PubChem BioAssay (NCATS).
